Positions count from the first letter of the chain named.
Tests used:
Assay in all cases: protein-binding microarray (PBM); PBM: ~300 nM protein, 6 mM HEPES pH 7.8, 80 mM KCl, 0.5 mM EDTA, 0.5 mM EGTA, 6% glycerol, 35 ng/ul poly-dIdC, 1% milk, 1 h, room temperature; Ap Aiptasia and Nv Nematostella (sea anemones) / Co Capsaspora / Aq Amphimedon (sponge) / Dm Drosophila / Hu human; RHD is the Rel homology domain; high values mean tight binding
Conditions in all cases: dsDNA, one strand shown
[1] = biological target: T1, GST-Dm-Relish (Drosophila melanogaster, UniProt Q94527 99-473)
T1 sequence: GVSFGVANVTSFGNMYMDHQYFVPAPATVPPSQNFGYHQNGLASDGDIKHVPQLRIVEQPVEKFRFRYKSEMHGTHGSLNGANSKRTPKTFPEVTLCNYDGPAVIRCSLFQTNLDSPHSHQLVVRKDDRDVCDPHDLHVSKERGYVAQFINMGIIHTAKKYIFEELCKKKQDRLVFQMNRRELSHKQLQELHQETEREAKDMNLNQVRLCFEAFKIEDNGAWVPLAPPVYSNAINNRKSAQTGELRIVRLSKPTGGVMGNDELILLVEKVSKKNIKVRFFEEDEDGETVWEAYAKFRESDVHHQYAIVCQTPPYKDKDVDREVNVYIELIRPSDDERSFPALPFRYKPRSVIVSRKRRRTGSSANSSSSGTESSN

[2] = biological target: T2, GST-Aq-NF-kB (Amphimedon queenslandica, UniProt A9Y5G7 2-389)
T2 sequence: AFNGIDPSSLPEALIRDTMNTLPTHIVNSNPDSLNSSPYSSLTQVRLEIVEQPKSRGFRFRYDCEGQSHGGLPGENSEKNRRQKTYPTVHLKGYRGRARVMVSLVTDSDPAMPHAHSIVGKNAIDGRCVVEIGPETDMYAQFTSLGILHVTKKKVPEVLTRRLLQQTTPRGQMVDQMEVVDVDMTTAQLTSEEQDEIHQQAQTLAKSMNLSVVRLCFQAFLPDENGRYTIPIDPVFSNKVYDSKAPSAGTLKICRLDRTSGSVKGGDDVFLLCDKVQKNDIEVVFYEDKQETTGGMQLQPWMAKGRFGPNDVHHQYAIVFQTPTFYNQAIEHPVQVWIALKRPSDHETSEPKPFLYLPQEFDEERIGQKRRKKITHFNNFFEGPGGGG

[3] = biological target: T3, GST-Nv-NF-kB (Ser allele) (Nematostella vectensis, UniProt A7UNT2 2-411)
T3 sequence: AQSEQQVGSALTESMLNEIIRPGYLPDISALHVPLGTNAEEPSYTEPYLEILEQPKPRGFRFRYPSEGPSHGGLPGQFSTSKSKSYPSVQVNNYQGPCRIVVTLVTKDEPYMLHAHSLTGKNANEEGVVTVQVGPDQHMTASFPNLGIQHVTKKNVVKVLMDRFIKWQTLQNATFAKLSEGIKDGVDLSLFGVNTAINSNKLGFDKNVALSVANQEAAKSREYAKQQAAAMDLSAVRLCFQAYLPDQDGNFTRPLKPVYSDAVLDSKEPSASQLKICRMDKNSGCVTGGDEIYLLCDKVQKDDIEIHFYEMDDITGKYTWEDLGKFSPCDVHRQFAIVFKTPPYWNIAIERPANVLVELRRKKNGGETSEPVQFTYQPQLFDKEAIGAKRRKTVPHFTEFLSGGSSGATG

[4] = biological target: GST-Hu-p50 (Homo sapiens, UniProt P19838 7-356)
[5] = biological target: T4, GST-Ap-NF-kB RHD (Exaiptasia pallida (Aiptasia), UniProt A0A913YAJ5 2-422)
T4 sequence: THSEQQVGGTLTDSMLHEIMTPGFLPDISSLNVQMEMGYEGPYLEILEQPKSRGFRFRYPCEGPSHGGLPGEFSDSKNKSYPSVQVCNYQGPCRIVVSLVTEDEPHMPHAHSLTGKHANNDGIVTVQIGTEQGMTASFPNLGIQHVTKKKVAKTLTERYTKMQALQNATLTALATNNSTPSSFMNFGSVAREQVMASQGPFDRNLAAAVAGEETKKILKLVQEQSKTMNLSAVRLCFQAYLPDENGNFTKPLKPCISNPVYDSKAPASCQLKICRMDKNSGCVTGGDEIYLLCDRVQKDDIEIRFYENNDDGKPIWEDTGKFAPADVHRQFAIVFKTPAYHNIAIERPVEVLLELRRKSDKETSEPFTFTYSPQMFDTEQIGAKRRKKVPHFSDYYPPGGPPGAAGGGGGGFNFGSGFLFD

[6] = biological target: T5, GST-Co-NF-kB (Capsaspora owczarzaki, UniProt F1ARL5 200-546)
T5 sequence: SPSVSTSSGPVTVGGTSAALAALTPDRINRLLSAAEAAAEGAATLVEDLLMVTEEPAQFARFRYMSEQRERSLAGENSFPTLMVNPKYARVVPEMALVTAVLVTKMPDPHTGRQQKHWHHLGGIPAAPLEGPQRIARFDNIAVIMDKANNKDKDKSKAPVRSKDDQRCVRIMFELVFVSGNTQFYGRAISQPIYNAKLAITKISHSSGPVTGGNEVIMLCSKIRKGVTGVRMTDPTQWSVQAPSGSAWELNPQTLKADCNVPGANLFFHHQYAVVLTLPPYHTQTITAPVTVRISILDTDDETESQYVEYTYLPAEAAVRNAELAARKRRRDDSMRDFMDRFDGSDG

[7] = biological target: T6, GST-Nv-NF-kB (Cys allele) (Nematostella vectensis, UniProt E5G601 2-411)
T6 sequence: T3 sequence with R21Q, S66C, N207S, Q215E, A217V, K225E, E268A, E399D

GST-Hu-p50, sequence (P19838 7-356): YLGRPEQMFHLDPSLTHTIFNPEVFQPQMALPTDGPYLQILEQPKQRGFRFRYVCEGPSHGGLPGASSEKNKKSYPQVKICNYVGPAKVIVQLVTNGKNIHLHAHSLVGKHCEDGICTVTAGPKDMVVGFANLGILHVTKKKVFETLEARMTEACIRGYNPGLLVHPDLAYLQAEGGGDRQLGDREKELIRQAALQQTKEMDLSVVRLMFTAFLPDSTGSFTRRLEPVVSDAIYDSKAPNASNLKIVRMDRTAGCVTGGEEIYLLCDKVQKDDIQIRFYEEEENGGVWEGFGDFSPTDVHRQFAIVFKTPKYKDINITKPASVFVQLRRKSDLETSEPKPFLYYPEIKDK

**Q.** With “CCGATTAACATCAGAGGAATTCCTGATGTTAATCGGGTCTTGATTCGCTTGACGCTGCTG” as the sequence, how does the binding signal [1] read?
**A.** 2.63 z-score

**Q.** And the binding signal [2]?
**A.** 2.12 z-score

**Q.** Which binding signal [3] does the source give for “CCGATTAACATCACGTGTGTAGGTGATGTTAATCGGGTCTTGATTCGCTTGACGCTGCTG” here?
**A.** 1.58 z-score

**Q.** What about the binding signal [4] of the same sequence?
**A.** 1.87 z-score

**Q.** How did the binding signal [1] turn out when “CCGATTAACATCAAGGAATTCCGTGATGTTAATCGGGTCTTGATTCGCTTGACGCTGCTG” was run?
**A.** 1.78 z-score

**Q.** And the binding signal [2]?
**A.** 1.75 z-score

**Q.** “CCGATTAACATCAGGAAGGGCGGTGATGTTAATCGGGTCTTGATTCGCTTGACGCTGCTG” was tested. Which binding signal [5] did it give?
**A.** 1.05 z-score

**Q.** And the binding signal [6]?
**A.** 1.08 z-score

**Q.** And the binding signal [4]?
**A.** 1.07 z-score

**Q.** For “CCGATTAACATCAGGGAGCCGTATGATGTTAATCGGGTCTTGATTCGCTTGACGCTGCTG”, which binding signal [5] is on record?
**A.** 1.18 z-score

**Q.** “CCGATTAACATCACTCTTCTCGGTGATGTTAATCGGGTCTTGATTCGCTTGACGCTGCTG” was tested. Which binding signal [7] did it give?
**A.** 1.05 z-score

**Q.** And the binding signal [3]?
**A.** 1.37 z-score

**Q.** And the binding signal [1]?
**A.** 1.33 z-score

**Q.** What about the binding signal [4] of the same sequence?
**A.** 1.72 z-score

**Q.** “CCGATTAACATCATATTGGGAAATGATGTTAATCGGGTCTTGATTCGCTTGACGCTGCTG” was tested. Which binding signal [7] did it give?
**A.** 2.26 z-score

**Q.** And the binding signal [3]?
**A.** 1.92 z-score

**Q.** What about the binding signal [6] of the same sequence?
**A.** 2.03 z-score

**Q.** What about the binding signal [4] of the same sequence?
**A.** 1.12 z-score

**Q.** Which results are given for “CCGATTAACATCACGGAAAAAACTGATGTTAATCGGGTCTTGATTCGCTTGACGCTGCTG”?
**A.** binding signal [7]: 1.12 z-score; binding signal [3]: 1.13 z-score; binding signal [6]: 1.37 z-score; binding signal [1]: 1.6 z-score; binding signal [4]: 1.36 z-score

**Q.** Which results are given for “CCGATTAACATCACCTGGTCGGGTGATGTTAATCGGGTCTTGATTCGCTTGACGCTGCTG”?
**A.** binding signal [3]: 1.03 z-score; binding signal [6]: 1.5 z-score; binding signal [1]: 1.13 z-score; binding signal [4]: 2.04 z-score

**Q.** Which results are given for “CCGATTAACATCATTTCTTACGGTGATGTTAATCGGGTCTTGATTCGCTTGACGCTGCTG”?
**A.** binding signal [1]: 1.25 z-score; binding signal [4]: 1.44 z-score

**Q.** With “CCGATTAACATCACGGCCTTTCCTGATGTTAATCGGGTCTTGATTCGCTTGACGCTGCTG” as the sequence, how does the binding signal [1] read?
**A.** 1.05 z-score

**Q.** And the binding signal [2]?
**A.** 1.82 z-score

**Q.** Which results are given for “CCGATTAACATCAAGTAAATTCCTGATGTTAATCGGGTCTTGATTCGCTTGACGCTGCTG”?
**A.** binding signal [1]: 2.49 z-score; binding signal [2]: 1.35 z-score

**Q.** “CCGATTAACATCACCTTGTGATCTGATGTTAATCGGGTCTTGATTCGCTTGACGCTGCTG” was tested. Which binding signal [4] did it give?
**A.** 1.21 z-score

**Q.** Which results are given for “CCGATTAACATCACAAAATTTCCTGATGTTAATCGGGTCTTGATTCGCTTGACGCTGCTG”?
**A.** binding signal [1]: 1.74 z-score; binding signal [2]: 1.72 z-score

**Q.** Which results are given for “CCGATTAACATCACCGAGTTAGTTGATGTTAATCGGGTCTTGATTCGCTTGACGCTGCTG”?
**A.** binding signal [7]: 1.15 z-score; binding signal [4]: 1.5 z-score

**Q.** How did the binding signal [1] turn out when “CCGATTAACATCAAAAATTCCGTTGATGTTAATCGGGTCTTGATTCGCTTGACGCTGCTG” was run?
**A.** 1.08 z-score

**Q.** What about the binding signal [2] of the same sequence?
**A.** 2.1 z-score

**Q.** With “CCGATTAACATCATAAAATTCCATGATGTTAATCGGGTCTTGATTCGCTTGACGCTGCTG” as the sequence, how does the binding signal [1] read?
**A.** 1.32 z-score

**Q.** And the binding signal [2]?
**A.** 1.26 z-score

**Q.** How did the binding signal [4] turn out when “CCGATTAACATCAGGGCCAAAAATGATGTTAATCGGGTCTTGATTCGCTTGACGCTGCTG” was run?
**A.** 1.38 z-score

**Q.** With “CCGATTAACATCAATTCCCAACCTGATGTTAATCGGGTCTTGATTCGCTTGACGCTGCTG” as the sequence, how does the binding signal [7] read?
**A.** 2.15 z-score

**Q.** And the binding signal [3]?
**A.** 1.9 z-score

**Q.** And the binding signal [6]?
**A.** 2.06 z-score

**Q.** And the binding signal [4]?
**A.** 1.06 z-score

**Q.** “CCGATTAACATCAGCAATGTAGGTGATGTTAATCGGGTCTTGATTCGCTTGACGCTGCTG” was tested. Which binding signal [4] did it give?
**A.** 1.13 z-score

**Q.** How did the binding signal [4] turn out when “CCGATTAACATCACCTTAGGTTTTGATGTTAATCGGGTCTTGATTCGCTTGACGCTGCTG” was run?
**A.** 1.04 z-score

**Q.** How did the binding signal [7] turn out when “CCGATTAACATCACCTTGAACGGTGATGTTAATCGGGTCTTGATTCGCTTGACGCTGCTG” was run?
**A.** 1.56 z-score

**Q.** What about the binding signal [3] of the same sequence?
**A.** 1.73 z-score

**Q.** And the binding signal [1]?
**A.** 1.69 z-score

**Q.** What about the binding signal [4] of the same sequence?
**A.** 2.74 z-score

**Q.** How did the binding signal [4] turn out when “CCGATTAACATCATGGTGCTTAATGATGTTAATCGGGTCTTGATTCGCTTGACGCTGCTG” was run?
**A.** 1.41 z-score

**Q.** With “CCGATTAACATCACCTAACTTGATGATGTTAATCGGGTCTTGATTCGCTTGACGCTGCTG” as the sequence, how does the binding signal [3] read?
**A.** 1.07 z-score

**Q.** What about the binding signal [4] of the same sequence?
**A.** 1.66 z-score

**Q.** How did the binding signal [4] turn out when “CCGATTAACATCACCCTCCAATTTGATGTTAATCGGGTCTTGATTCGCTTGACGCTGCTG” was run?
**A.** 1.13 z-score

**Q.** Which binding signal [4] does the source give for “CCGATTAACATCAGAATTTTTCCTGATGTTAATCGGGTCTTGATTCGCTTGACGCTGCTG” here?
**A.** 1.1 z-score

**Q.** How did the binding signal [5] turn out when “CCGATTAACATCAGGAAATGGGATGATGTTAATCGGGTCTTGATTCGCTTGACGCTGCTG” was run?
**A.** 1.33 z-score

**Q.** With “CCGATTAACATCAGGAAACTCCATGATGTTAATCGGGTCTTGATTCGCTTGACGCTGCTG” as the sequence, how does the binding signal [1] read?
**A.** 1.62 z-score

**Q.** And the binding signal [2]?
**A.** 2.15 z-score

**Q.** Which binding signal [4] does the source give for “CCGATTAACATCACCTTTTACATTGATGTTAATCGGGTCTTGATTCGCTTGACGCTGCTG” here?
**A.** 1.53 z-score

— article PMC5700166
